Source: PubChem
This excerpt belongs to a sample that is enriched for hits.
ER stress death = protection against thapsigargin ER stress killing – CSM14.1 cells, ATP luminescence, primary screen. CSM14.1 thapsigargin ER stress survival. relative survival (cellular ATP), % at 15 µg/mL (by protocol). 48,000 tested, 0.33% active. AID 1010, 2008;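 active = survival measured by cellular ATP above 50% at 15 µg/ml in the first screen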;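 note: cell death triggered by about 15 µM thapsigargin; ATP read 24 h after thapsigargin was added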
Of the large screens only hits and unclear results are named; the others gave an inactive call.

COC(C(=O)Nc1ccc(Br)cc1C(=O)c1ccccc1)c1ccccc1 (stereo not given)	ER stress death 72
COC(=O)c1[nH]cnc1C(=O)Nc1ccc(Br)cc1C(=O)c1ccccc1	none
COC(C(=O)Nc1ccc(Br)cc1C(=O)c1ccccc1Cl)c1ccccc1 (stereo not given)	none
CC(C)c1ccc(N2C(=O)CC(=O)NC2=S)cc1	none
C=CCN1C(=O)/C(=C\C=C\c2ccco2)C(=O)NC1=S	none
